Test results taken from PubChem BioAssay AID463173 (ICCB-Longwood Screening Facility, Harvard Medical School, 2010).
The campaign covered roughly 52,000 compounds. About 4,300 (8.3%) were called active. Cut-off read from the data, not from the text of the source: active = survival mostly below about 52% (no sharp cut-off); inactive = mostly above about 56%. For the sample, actives were picked, then their nearest neighbours and some compounds at random.

The compounds below were run on DeltatarO mutant (assay: growth inhibition of S. aureus wild type versus tarO mutant, primary screen, teichoic acid synthesis inhibitors, RN4220, OD600 (AID 463173)). Details: OD600, 18 h, hits give low values, screened at 18.75 µg/mL (by protocol).
O=C(CSc1cn(CC(=O)N2CCOCC2)c2ccccc12)Nc1ccccc1F was tested, and the survival was 88% (inactive). With CC(C)(C)NC(=O)CSc1nc(-c2ccc(F)cc2)cc(C(F)(F)F)n1 the survival was 72% (inactive). With CCN(Cc1ccccc1)Cc1c(O)ccc2oc(C)c(C(=O)Nc3ccc(C)cc3C)c12 the survival was 33% (active). For Clc1ccccc1-c1nc(Nc2ccccc2)nc2ccc(Br)cc12, the survival was 47% (active). With Cc1ccc2c(=O)cc(C(=O)Nc3ccc(S(=O)(=O)Nc4nc(C)cc(C)n4)cc3)oc2c1 the survival was 78% (inactive). O=C(Nc1ccccc1C(=O)O)c1cccc(S(=O)(=O)N2CCCC2)c1 was tested, and the survival was 87% (inactive). In the case of CN1C(=O)C(Cc2ccccc2)NC1=S (stereo not given), the survival is reported as 77% (inactive). For CCOC(=O)c1cnc2c(C)cc(Cl)cc2c1NCCc1ccc(OC)c(OC)c1, the survival was 31% (active). With CCN1CCN(c2oc(/C=C/c3cc(OC)c(OC)c(OC)c3)nc2C#N)CC1 the survival was 72% (inactive). In the case of CC1=CCC2C(=O)N(C3CCCCC3)C(=O)C2C1 (stereo not given), the survival is reported as 79% (inactive). In the case of Cc1ccc(NC(=O)CSc2nc(-c3ccco3)nc3cc(=O)[nH]n23)cc1C, the survival is reported as 135% (inactive). In the case of COc1ccc(C2C=C(c3ccc(C)cc3)Nc3c(C(=O)Nc4ccccc4)cnn32)cc1 (stereo not given), the survival is reported as 53% (active). For Oc1ccc(-c2nc3ccc(Cl)cn3c2Nc2ccc3c(c2)OCO3)cc1, the survival was 106% (inactive). CCCn1c(=O)sc2cc(NC(=O)c3ccccc3OCC)ccc21 was tested, and the survival was 93% (inactive). With Cc1ccc(Nc2c3c(nc4nncn24)CCC3)cc1 the survival was 62% (inactive). In the case of CCCS(=O)(=O)Nc1cccc(-c2cn3ccsc3n2)c1, the survival is reported as 134% (inactive). For CCOc1ccc(C(=O)Nc2ccc3nc(N(CC)CC)cc(C)c3c2)cc1, the survival was 70% (inactive). For Cc1ccc(C(=O)N(Cc2ccco2)Cc2sccc2C)cc1, the survival was 44% (inactive). CCc1ccc(CNC(=O)C2CCN(C(=O)N3CC(CC)Oc4ccc(C)cc43)CC2)cc1 (stereo not given) was tested, and the survival was 55% (inactive). In the case of COc1cc(CNC(=O)C2CCCCN2S(=O)(=O)c2ccc(F)cc2)cc(OC)c1OC (stereo not given), the survival is reported as 83% (inactive). For CCC(Sc1nncn2c1cc1occc12)C(=O)Nc1ccc(C)c(Cl)c1 (stereo not given), the survival was 36% (active). For CCc1ccc(NCc2cc3cc4c(cc3n(CC(=O)Nc3ccccc3Cl)c2=O)OCO4)cc1, the survival was 73% (inactive). For CCOc1cc(Cn2c(-c3ccc(O)c(OCC)c3)nc3ccccc32)ccc1O, the survival was 73% (inactive). With O=C(NCCCN1CCN(c2ccccc2F)CC1)c1nnc(Cc2ccc(Cl)cc2Cl)o1 the survival was 80% (inactive). With Cc1ccc2nc(Nc3cccc(Cl)c3C)c(-n3nc(C)cc3C)nc2c1 the survival was 123% (inactive). For COc1ccc(C(=O)Nc2nc3c(s2)Cc2c(Br)ccc(OC)c2-3)cc1OC, the survival was 36% (active). COc1ccccc1NC(=O)N1c2ccccc2Sc2ccccc21 was tested, and the survival was -6% (active). In the case of Cc1ccc2cccc(NC(=O)C(C)Oc3ccc(C)c(C)c3)c2n1 (stereo not given), the survival is reported as 56% (inactive). COc1cccc(-c2cnc(NCc3ccccc3Cl)n2C)c1 was tested, and the survival was 51% (inactive). With Cc1ccc(CNC(=O)c2nc(SCc3ccc(F)cc3)ncc2Cl)cc1 the survival was 71% (inactive). With O=C(c1ccc(CS(=O)(=O)c2c(Cl)cccc2Cl)o1)N1CCN(c2ccccc2)CC1 the survival was 107% (inactive). In the case of CCOC(=O)c1cc2c(=O)n3ccccc3nc2n(Cc2ccco2)c1=NC(=O)c1ccc(OCC)cc1, the survival is reported as 37% (active). COc1ccccc1CNC(=O)CCCn1c(=O)c2ccccc2n(CC(=O)Nc2c(C)cc(C)cc2C)c1=O was tested, and the survival was 166% (inactive). COc1ccc(OC)c(C2C(C(=O)N3CCCCC3)=C(C)Nc3nc4ccccc4n32)c1 (stereo not given) was tested, and the survival was 63% (inactive). With CSc1ccc(C2c3[nH]c4ccccc4c3CCN2C(=O)CCC2CCCC2)cc1 (stereo not given) the survival was 74% (inactive). CN1CCN(C(=S)NCC2CCCO2)CC1 (stereo not given) was tested, and the survival was 64% (inactive). For Cn1c(=O)c(=O)n(C)c2cc(N3CCOCC3)c(NS(=O)(=O)c3ccc(Cl)cc3)cc21, the survival was -1% (active). COc1ccc(OC)c(CNC(=O)c2ccc(Sc3ccc(Cl)cc3)c(NC(C)=O)c2)c1 was tested, and the survival was 83% (inactive). In the case of Cc1cc(Br)ccc1NC(=O)CCS(=O)(=O)c1cccc2nonc12, the survival is reported as 83% (inactive). COc1ccc(Oc2ncnc3c2oc2ccccc23)cc1 was tested, and the survival was 55% (inactive). With CCOc1ccc(NC(=O)C2CCCN(S(=O)(=O)c3c(C)noc3/C=C/N(C)C)C2)cc1 (stereo not given) the survival was 94% (inactive). For Cc1cc(OCC(=O)Nc2cc(-c3nc4ncccc4o3)ccc2C)ccc1Cl, the survival was 50% (inactive). In the case of O=C(CSc1nc(-c2ccc(F)cc2)[nH]c1-c1ccccc1)NCC1CCCO1 (stereo not given), the survival is reported as 82% (inactive). Cc1ccc(-c2nc(C)c(CCNC(=O)c3ccccc3Br)s2)cc1 was tested, and the survival was 72% (inactive). In the case of CCOc1ccc(NC(=O)CSc2cn(CCNC(=O)c3ccccc3F)c3ccccc23)cc1, the survival is reported as 71% (inactive). For CCOc1ccc(OCC)c(Nc2cc(C)nc3nc(-c4ccco4)nn23)c1, the survival was 17% (active). With COC(=O)c1c(Oc2ccc(Br)cc2)nnc(-c2ccccc2)c1-c1ccccc1 the survival was 85% (inactive). For CCOC(=O)C1CCN(c2c(C(=O)c3ccc(OCC)cc3)cnc3ccc(OC)cc23)CC1, the survival was 37% (inactive). For COC(=O)c1c(SC)nc2ccccc2c1OCc1ccccc1C, the survival was 105% (inactive). Clc1ccccc1CN1CCN(Cc2ccco2)CC1 was tested, and the survival was 86% (inactive). For Cc1ccc(NC(=O)CCSc2nc(-c3ccco3)cc(C(F)(F)F)n2)cc1F, the survival was 48% (inactive). With O=C(CCn1c(=O)c2cccn2c2cccnc21)Nc1ccccc1Br the survival was 74% (inactive). COc1ccc(CNC2CCCC2)cc1 was tested, and the survival was 79% (inactive). For O=C1C2C(C(=O)N1CC1CCCO1)C1C=CC2C12CC2 (stereo not given), the survival was 80% (inactive). With COc1ccc(CNC(=O)CN(c2ccccc2)S(=O)(=O)N(C)C)cc1 the survival was 145% (inactive). In the case of COc1ccccc1C(=O)NC1(C(F)(F)F)NC(=O)N(CCc2ccccc2)C1=O (stereo not given), the survival is reported as 73% (inactive). In the case of CCC(=O)Nc1ccc(NC(=O)c2ccc(F)cc2)nc1, the survival is reported as 85% (inactive). CCOC(=O)c1ccccc1NC(=O)CSc1nnc(CC)n2c1cc1occc12 was tested, and the survival was 63% (inactive). CCN(c1ccc(OC)cc1)S(=O)(=O)c1nnc(NC(=O)c2ccccc2Cl)s1 was tested, and the survival was 46% (active). Cc1ccc(NC(=O)Cn2cc3c(n2)CCCCC3)cc1 was tested, and the survival was 77% (inactive). With Cc1ccc(-n2nc3c(N4CCC(C(=O)N5CCCCC5)CC4)nnc(C)c3c2C)cc1 the survival was 85% (inactive). Cn1c(=O)n(C)c2cc(CNCc3ccccc3)ccc21 was tested, and the survival was 88% (inactive). In the case of CCOc1ccc(NC(=O)CSc2nc3c(oc4ccccc43)c(=O)n2CCOC)cc1, the survival is reported as 74% (inactive). With O=C(NCc1ccccc1)N1CCc2c(sc3c2CCCC3)C1c1ccccc1 (stereo not given) the survival was 75% (inactive). For Cc1ccc(CCNC(=O)c2cc3c(s2)-c2ccccc2OC3)cc1, the survival was 82% (inactive). For COc1ccc(CCC(=O)NCc2ccc3c(c2)CCN3C(=O)c2cccc(C)c2)cc1, the survival was 76% (inactive). With COc1ccc(-c2nc3cc(NC(=O)COc4ccc(C)c(C)c4)ccc3o2)cc1 the survival was 84% (inactive). COc1cccc(Cn2nnc(C(=O)NCc3ccc(Cl)cc3Cl)c2N)c1 was tested, and the survival was 71% (inactive). Cc1ccc2nc(-c3ccc(Cl)c(NC(=O)COc4ccc(C(C)C)cc4)c3)oc2c1 was tested, and the survival was 42% (active). With CCOc1cc(-c2ccc(OC(=O)c3ccccc3Cl)c(OC)c2)cc(=O)c2c(C)oc(C)c12 the survival was 69% (inactive). For CCCCNc1nc2c(-c3cccc(C)c3)nnn2c2ccccc12, the survival was 98% (inactive). With Cc1ccc(-c2noc(C3CC(=O)N(c4ccc5c(c4)OCCO5)C3)n2)cc1 (stereo not given) the survival was 46% (active). CN1C(=O)/C(=C2/SC(=S)N(c3cccc(O)c3)C2=O)c2ccccc21 was tested, and the survival was 54% (inactive). For Cc1cccc(N(CC(=O)NCCSCc2cccc(Cl)c2)S(=O)(=O)c2ccccc2)c1C, the survival was 57% (inactive). COc1ccc(OC)c(CNC(=O)CCc2c(C)nc3c(c2C)c(=O)n(C)c(=O)n3C)c1 was tested, and the survival was 89% (inactive). With COc1ccc(CC(=O)N2CCc3cc(OC)c(OC)cc3C2COc2ccc(F)cc2)cc1 (stereo not given) the survival was 67% (inactive). COc1ccc(NC(=O)c2oc3c(c2C)-c2nn(Cc4c(F)cccc4Cl)cc2CC3)c(OC)c1 was tested, and the survival was 72% (inactive). COc1ccc(-c2csc3ncnc(Nc4ccc(OC)cc4OC)c23)cc1 was tested, and the survival was 64% (inactive). With COc1cccc(CNC(=O)CN(c2ccc(C(C)C)cc2)S(=O)(=O)c2c(C)n[nH]c2C)c1 the survival was 56% (inactive). Cc1ccc(-c2nnn3c2nc(NCCc2ccc(Cl)cc2)c2ccccc23)cc1 was tested, and the survival was 82% (inactive). With CCSc1nc2sc3c(c2c(=O)n1-c1ccc(C)c(Cl)c1)CCN(C(C)=O)C3 the survival was 61% (inactive). In the case of CN(CC(=O)Nc1cccc(F)c1)S(=O)(=O)c1ccc2c(c1)n(C)c(=O)c(=O)n2C, the survival is reported as 102% (inactive). In the case of C=Cc1ccc(Cn2c(=O)cc(C)c3c(C)nn(-c4ccccc4)c32)cc1, the survival is reported as 17% (active). In the case of Cc1ccccc1NC(=O)CSC1=Nc2ccccc2C2=NC(Cc3ccccc3)C(=O)N12 (stereo not given), the survival is reported as 84% (inactive). CCOc1ccc(CCNCc2c(C(=O)O)c(C)n(Cc3ccccc3F)c2C)cc1 was tested, and the survival was 82% (inactive). In the case of COc1cccc2c1Oc1nc(-c3ccccc3)nc(SCC(=O)N3CCCCC3)c1C2, the survival is reported as 100% (inactive). For CC(C)c1nn2c(=O)cc(COC(=O)c3ccccc3Cl)nc2s1, the survival was 88% (inactive). For CCc1ccccc1NC(=O)Cn1c(-c2nonc2N)nc2ccccc21, the survival was 86% (inactive). With CCOC(=O)CN1C(C(=O)c2ccccc2)=C(OC(=O)c2ccccc2)c2ccccc2S1(=O)=O the survival was 56% (inactive). Cc1ccc(-n2nc3c(=O)n(CCCC(=O)NC(C)c4ccccc4)nc(C)c3c2C)cc1 (stereo not given) was tested, and the survival was 67% (inactive). For CCN(CC)c1ccc(/C=C2/SC(=O)NC2=O)cc1, the survival was 34% (active). Oc1c(C(c2ccccc2)N2CCC3(CC2)OCCO3)sc2nc(-c3ccco3)nn12 (stereo not given) was tested, and the survival was 69% (inactive). For Cc1cc(C)c2oc(C(=O)Nc3sc4c(c3C(=O)NCc3ccco3)CCCC4)cc(=O)c2c1, the survival was 82% (inactive). With CCc1ccc(NC(=O)CSc2nc(C)c(C(=O)Nc3ccc(Cl)cc3)c(-c3ccc(OC)cc3)c2C#N)cc1 the survival was 92% (inactive). Cc1ccc(-c2nc3cc(Cl)ccc3o2)cc1NC(=O)c1cc2ccccc2o1 was tested, and the survival was 43% (active). In the case of CCc1ccc(NCc2cc3ccc(OC)cc3n(CC(=O)Nc3ccccc3C)c2=O)cc1, the survival is reported as 83% (inactive). For O=C(COc1ccccc1-c1nc(-c2ccccc2)no1)Nc1cccc([N+](=O)[O-])c1, the survival was 34% (active). For CCOc1ccc(-c2c(C)nn3c(C)c(C(=O)Nc4ccccc4C(=O)OC)cnc23)cc1OCC, the survival was -4% (active). In the case of Cc1ccccc1Nc1sc(C(=O)c2ccccc2)c(N)c1C(=O)NCc1ccc(Cl)cc1, the survival is reported as 100% (inactive). Cc1ccc(C)c(Cn2c(=O)n(C(C)C)c(=O)c3oc4ccccc4c32)c1 was tested, and the survival was 51% (active).
